Shown are actives, neighbours in structure and some others; about 19% of the full set was active somewhere.
Gal4-VP16 FLuc – counter-screen for ROR gamma inhibitors: Gal4-VP16 reporter. Drosophila S2 Gal4-VP16 UAS-luciferase, luminescence, 20 h. Potency, µM (highest dose often 53.6 µM), hits mostly inhibitors. 3.5% of 310,000 active;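 also: Gal4-VP16 expression switched on by copper sulfate through the metallothionein promoter; nearly all actives have a fitted effect of over 50% in size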
RORg inh – blocks mouse ROR gamma transcriptional activity. P51450. Drosophila S2 Gal4-RORgamma UAS-luciferase reporter, 20 h. Potency, µM (series often up to 53.6 µM), usual class: inhibitors. 5.4% of 310,000 active; also: nearly all actives have a fitted effect of over 60% in size
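ROR gamma transcriptional activity was tracked as Gal4-UAS luciferase output in stably transfected Drosophila Schneider cells, with compound added 1 hr before 700 uM copper sulfate induction and a 20 hr ambient-temperature incubation.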
TDP1 inh – inhibitors of human tyrosyl-DNA phosphodiesterase TDP1; Q9NUW8; recombinant TDP1, AlphaScreen DNA substrate cleavage; Potency, µM (doses to about 130 µM), most hits filed as inhibitors; 0.28% of 350,000 active; AID 485290; also: nearly all actives have a fitted effect of over 40% in size
Target sequence (Q9NUW8 whole entry, looked up): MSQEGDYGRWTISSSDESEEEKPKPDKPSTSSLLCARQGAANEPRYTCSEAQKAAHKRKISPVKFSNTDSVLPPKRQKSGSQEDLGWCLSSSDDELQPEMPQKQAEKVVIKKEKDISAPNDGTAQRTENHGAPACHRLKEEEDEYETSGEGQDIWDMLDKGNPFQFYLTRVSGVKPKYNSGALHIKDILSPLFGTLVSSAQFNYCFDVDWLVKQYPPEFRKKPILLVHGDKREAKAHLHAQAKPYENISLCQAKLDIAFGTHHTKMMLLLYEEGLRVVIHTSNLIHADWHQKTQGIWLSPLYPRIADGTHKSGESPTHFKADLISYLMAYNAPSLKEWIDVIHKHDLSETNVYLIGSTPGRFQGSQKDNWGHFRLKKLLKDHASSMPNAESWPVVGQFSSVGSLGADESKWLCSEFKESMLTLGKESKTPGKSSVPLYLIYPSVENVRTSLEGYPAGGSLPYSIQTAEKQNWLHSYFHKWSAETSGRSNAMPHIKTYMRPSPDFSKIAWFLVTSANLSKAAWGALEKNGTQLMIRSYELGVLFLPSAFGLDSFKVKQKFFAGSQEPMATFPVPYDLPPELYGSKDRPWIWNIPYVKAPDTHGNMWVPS
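Steps: enzyme plus compound, 15 min RT; add biotin/phosphotyrosine-FITC oligonucleotide (15 nM final), react 5 min; add donor/acceptor beads (10 ug/ml final), 10 min; read AlphaScreen. Tdp1 at 1 nM final.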
TDP1 cell CPT – DT40-hTDP1 cell growth loss with CPT; chicken DT40 Tdp1-/-;hTDP1 cells + 20 nM CPT, ATP luminescence, 48 h; Potency, µM (series often up to 46.2 µM), usual class: inhibitors; 12% of 420,000 active; AID 686979; also: nearly all actives have a fitted effect of over 55% in size
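Cell growth measured by CellTiter-Glo luminescence after a minimum 48 h, 37 C compound exposure with 20 nM CPT in Tdp1-knockout DT40 cells stably expressing hTDP1, seeded 400/well; qHTS titration format.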
DT40 TDP1 no CPT – qHTS for Inhibitors of human tyrosyl-DNA phosphodiesterase 1 (TDP1): qHTS in cells in absence of CPT. Potency, µM (series often up to 46.2 µM), actives largely listed as inhibitors. DT40 Tdp1-/- hTDP1 cells, no CPT, ATP luminescence, 48 h. AID 686978, 2013. 15% of 420,000 active; also: nearly all actives have a fitted effect of over 55% in size
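Chicken DT40 Tdp1-/- cells complemented with human TDP1, screened without camptothecin (DMSO vehicle only), 400 cells/well. Compounds pin-transferred, cells incubated at 37 °C for at least 48 hr. Growth read as ATP-dependent luminescence (CellTiter-Glo, 30 min at RT).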
Of the large screens only hits and unclear results are named; the others gave an inactive call. Calls follow the shape of the dose curve; as a rule, active = well fitted curve in the direction sought with a large enough effect; inconclusive = small, poorly fitted or top-dose-only effect, or another doubt; inactive = no such curve, though single readings can be large; an effect the other way counts as inactive or inconclusive.

C#Cc1cccc(NC(=O)Cc2cccs2)c1	Gal4-VP16 FLuc inconclusive (no result: TDP1 inh)
COc1ccccc1N(C)S(=O)(=O)c1ccc(C(=O)Nc2ccc(C(N)=O)cc2)cc1	TDP1 cell CPT inconclusive, DT40 TDP1 no CPT inconclusive (no result: Gal4-VP16 FLuc, RORg inh)
CCN(CC)C(=O)Cn1cnc2sc(C(=O)N3CCN(c4ccc(OC)cc4)CC3)c(C)c2c1=O	DT40 TDP1 no CPT inconclusive
CC(=O)Nc1ccc(S(=O)(=O)N2CCN(c3ccc([N+](=O)[O-])cc3)CC2)cc1	RORg inh inconclusive, TDP1 cell CPT 23µM, DT40 TDP1 no CPT 21µM (no result: TDP1 inh)
C=CCN(c1ccccc1OC)S(=O)(=O)c1cccc(C(=O)NC2=NCCS2)c1	TDP1 cell CPT inconclusive, DT40 TDP1 no CPT 23.1µM (no result: Gal4-VP16 FLuc, RORg inh)
COc1cc(NC(=O)Nc2nc(C(N)Cc3ccc(C(F)(F)F)cc3)cs2)cc(OC)c1OC (centres undefined)	TDP1 cell CPT 12µM, DT40 TDP1 no CPT 12µM (no result: Gal4-VP16 FLuc, RORg inh, TDP1 inh)
CC(=O)Cc1nsc(Nc2cccc(C)c2)n1	none
Cc1ccc(S(=O)(=O)N2C[C@H]3[C@H]4C(=O)N(c5ccccc5)C(=O)[C@H]4C[C@H](OC(=O)NCc4ccccc4)[C@@]3(O)C2)cc1	none (no result: Gal4-VP16 FLuc, RORg inh, TDP1 inh)
CC(C)(C)OC(=O)N[C@@H](C(=O)OC(C)(C)C)c1ccc2c(c1)OCO2	TDP1 cell CPT inconclusive, DT40 TDP1 no CPT inconclusive (no result: Gal4-VP16 FLuc, RORg inh)
COc1ccc(Cl)cc1NC(=O)c1[nH]nc(OC)c1[N+](=O)[O-]	RORg inh 3.5µM
CN(C)c1ccc(NC(=O)Nc2ccc3c(c2)c(=O)n(C)n3-c2ccccc2)cc1	TDP1 cell CPT inconclusive, DT40 TDP1 no CPT 21µM (no result: Gal4-VP16 FLuc, RORg inh, TDP1 inh)
Cc1cccc(OCCCN2C(=O)C(=O)c3cc(C)ccc32)c1	TDP1 cell CPT 1.6µM, DT40 TDP1 no CPT 0.92µM
Cc1cc(/C=C2\SC(=S)N(Cc3ccco3)C2=O)c(C)n1-c1ccccc1	TDP1 cell CPT inconclusive, DT40 TDP1 no CPT inconclusive
CC(C)N(C(=O)CSc1nc2ccc(Cl)cc2[nH]1)c1ccccc1	TDP1 cell CPT inconclusive, DT40 TDP1 no CPT 23.1µM (no result: Gal4-VP16 FLuc, RORg inh)
Brc1cccc(CNCc2cccs2)c1	DT40 TDP1 no CPT inconclusive
CN1CCN(c2ncnc3c2ncn3[C@H]2CN(Cc3ccc4c(c3)OCO4)C[C@@H](CO)O2)CC1	none (no result: Gal4-VP16 FLuc, RORg inh, TDP1 inh)
CCOc1cccc(C(=O)NC(=S)Nc2ccc(N3CCCC3)cc2)c1	Gal4-VP16 FLuc 6.3µM, RORg inh 2.2µM, DT40 TDP1 no CPT inconclusive
CSc1ccccc1NC(=O)C1CC(c2ccccc2O)=NO1 (centres undefined)	Gal4-VP16 FLuc inconclusive, RORg inh inconclusive, DT40 TDP1 no CPT inconclusive
CCOc1ccccc1N(C(=O)c1snc(C(N)=O)c1N)C(C(=O)NC1CCCC1)c1ccco1 (centres undefined)	none
CCc1ccc2[nH]c(=O)c(CN(Cc3ccc4c(c3)OCO4)Cc3nnnn3C3CCCC3)cc2c1	TDP1 cell CPT 18.4µM, DT40 TDP1 no CPT inconclusive
O=C(CSCc1ccc(Br)cc1)Nc1ccccc1C(=O)N1CCOCC1	TDP1 cell CPT inconclusive, DT40 TDP1 no CPT 16µM (no result: Gal4-VP16 FLuc, RORg inh, TDP1 inh)
CN(C(=O)c1ccc(-c2nn(C)c(=O)c3ccccc23)cc1)c1ccccc1	TDP1 cell CPT inconclusive, DT40 TDP1 no CPT 16.4µM
Cc1ccc(-c2nc3ccccc3nc2-c2ccccc2)cc1	RORg inh inconclusive, TDP1 inh 79µM, TDP1 cell CPT inconclusive, DT40 TDP1 no CPT 15µM
Brc1ccccc1OCCOc1cccc2cccnc12	RORg inh inconclusive
COc1cc(C(=O)NCc2nnc(SCC(=O)NC3CCCCC3)o2)cc(OC)c1OC	none
Cc1ccc(S(=O)(=O)c2ccc(Cl)cc2)cc1S(=O)(=O)N1CCN(C)CC1	TDP1 cell CPT 14µM, DT40 TDP1 no CPT inconclusive
Cc1cc(Br)cnc1NC(=S)Nc1ccc(F)cc1F	Gal4-VP16 FLuc inconclusive, RORg inh 6.3µM, DT40 TDP1 no CPT inconclusive (no result: TDP1 inh)
CCCCCC(=O)N/N=C(\C)c1ccc(NC(=O)c2ccco2)cc1	none
Nc1c(S(=O)(=O)c2ccccc2)cnc2c(-c3ccc(F)cc3)cnn12	Gal4-VP16 FLuc 10µM, RORg inh 4.47µM
CCOC(=O)c1cc(-c2cccnc2)nn1-c1ccccn1	none
COc1ccc(OC)c(/C(O)=C/C(=O)C(=O)Nc2ccccc2OC)c1	TDP1 cell CPT inconclusive, DT40 TDP1 no CPT 18µM

Compound activity (PubChem)
